Screening results as filed in PubChem.
The list is not random: actives were taken first. Their share in the collection is about 3%.
HIF-2a block – HIF-2a reporter inhibitors, primary screen, luminescence, 786-0 RCC cells; 786-0 RCC cells HIF-2a reporter, luciferase luminescence, overnight; hit rate 0.72% among 360,000; inhibition, % at 18.8 µM;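 active means inhibition of the luminescence signal of 40% or more relative to plate controls, in a single-dose primary screen at 18.75 µM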
ABHD5-PLIN5 inh – ABHD5-PLIN5 interaction inhibitors, primary screen, cell lysate, split luciferase complementation, luminescence; hit rate 0.78% among 360,000; Perilipin-5 (Homo sapiens) + 1-acylglycerol-3-phosphate O-acyltransferase ABHD5 (Homo …; inhibition, % at 4 µM; Split G. princeps luciferase complementation, 4 h;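 active means inhibition above the mean inhibition across every tested compound plus 3 SD, cut at about 22% in these data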;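 further: 0% = DMSO only wells and the 100% control is not disclosed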
Target sequence (Q00G26 whole entry, looked up): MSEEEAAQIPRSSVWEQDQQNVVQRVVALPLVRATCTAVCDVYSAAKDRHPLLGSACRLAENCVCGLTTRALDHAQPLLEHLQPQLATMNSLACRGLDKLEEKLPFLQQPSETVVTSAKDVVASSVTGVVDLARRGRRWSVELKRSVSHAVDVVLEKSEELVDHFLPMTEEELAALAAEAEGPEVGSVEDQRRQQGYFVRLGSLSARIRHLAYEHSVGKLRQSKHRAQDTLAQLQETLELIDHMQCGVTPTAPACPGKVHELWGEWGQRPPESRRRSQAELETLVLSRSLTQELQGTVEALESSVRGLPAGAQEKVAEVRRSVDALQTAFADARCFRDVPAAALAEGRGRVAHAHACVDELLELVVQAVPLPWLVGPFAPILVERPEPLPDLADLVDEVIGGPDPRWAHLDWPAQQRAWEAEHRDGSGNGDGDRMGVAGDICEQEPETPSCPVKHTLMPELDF
Target sequence (Q8WTS1 whole entry, looked up): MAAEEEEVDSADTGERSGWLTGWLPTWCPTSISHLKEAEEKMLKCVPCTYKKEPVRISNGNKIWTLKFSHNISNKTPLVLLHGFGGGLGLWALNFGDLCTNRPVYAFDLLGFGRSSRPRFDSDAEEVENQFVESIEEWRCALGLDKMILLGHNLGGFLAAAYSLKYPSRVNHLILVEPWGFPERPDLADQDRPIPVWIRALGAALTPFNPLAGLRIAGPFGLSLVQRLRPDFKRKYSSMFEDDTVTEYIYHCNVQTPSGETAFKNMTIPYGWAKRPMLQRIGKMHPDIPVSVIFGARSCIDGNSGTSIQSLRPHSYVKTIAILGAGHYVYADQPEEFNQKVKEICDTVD
KKLEB cytotox – cytotoxicity in KKLEB CF airway cells, primary screen, cytotoxicity control for CF NF-kB inhibitor project, cell-based, uHTS, fluorescence assay plates; KKLEB CF airway cells viability, ATPlite luminescence, overnight; active compounds read low; cells stimulated with P. aeruginosa culture filtrate; activity change (cytotoxicity), % at 5 µM; hit rate 0.36% among 360,000; AID 602141, 2011;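 active means corrected activity change at or below -50% at 5 µM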
Peg3 prom inh – Peg3 promoter-driven luciferase inhibitors, primary screen, cell-based, HeLa, luciferase luminescence | hit rate 1.7% among 360,000 | HeLa PEG-Prom luciferase reporter, overnight | inhibition, % at 20 µM;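 active means inhibition of at least 50% at 20 µM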
CF NFkB inh – inhibitors of PAF-induced NF-kB signaling, primary screen, cell-based, GFP fluorescence, uHTS; hit rate 0.86% among 360,000; KKLEB NF-kB-GFP reporter, GFP fluorescence overnight; AID 588850, 2011; inhibition, % at 5 µM;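 active means at least 50% inhibition at 5 µM, scaled per plate between neutral and stimulator controls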;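 further: PAF is a Pseudomonas aeruginosa culture filtrate used as stimulus; plate controls were PAF-stimulated DMSO wells for no effect and unstimulated DMSO wells for full effect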
MITF TRPM1 inh – inhibitors of MITF-dependent TRPM1 promoter reporter, primary screen, cell-based, SK-MEL-5, single point, luciferase | SK-MEL-5 TRPM1 promoter luciferase, 24 h | inhibition, % at 12.5 µM | hit rate 0.83% among 330,000 | AID 488899, 2010;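 active means mean inhibition across replicates of 60% or more, whatever share of single replicates reaches that level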
* marks the source's active call; other numbers are inactive results; · = no result shown.

SMILES | HIF-2a block | ABHD5-PLIN5 inh | KKLEB cytotox | Peg3 prom inh | CF NFkB inh | MITF TRPM1 inh
Cc1ccc(S(=O)(=O)N2CCCCC2C(=O)Nc2ccc(N(C)C)cc2)cc1 (stereo unspecified) | -3.8 | -3.5 | -2.0 | 0.5 | -1.2 | 6.1
CC(=O)Nc1cccc(NC(=O)CSc2ncc(C(=O)Nc3ccccc3)c(=O)n2C)c1 | 0.7 | 19.4 | 2.6 | 104.7* | 25.7 | 66.5*
O=C1c2ccccc2C(=O)C1c1nccc2ccccc12 | 2.7 | 6.1 | -65.4* | 87.6* | -144.0 | 55.4
CC(=O)Nc1ccc(CNc2nc(NC(C)C)nc3cc(-c4ccccc4)sc23)cc1 | -31.3 | 9.7 | -55.7* | 64.6* | -28.5 | ·
O=C(Nc1ccc([N+](=O)[O-])cc1)c1nc[nH]c1C(=O)NC1CCCCC1 | 18.6 | -4.8 | -51.1* | 48.7 | 35.3 | 10.1
Cc1ccc(-c2nc(C#N)c(N3CCC(C(N)=O)CC3)o2)cc1 | -4.7 | 5.8 | 2.3 | -2.3 | -30.0 | 0.3
C/C(=N\NC(=O)c1nnn(-c2nonc2N)c1CN(C)c1ccccc1)c1ccccn1 | 18.1 | -3.1 | 0.1 | 67.6* | 5.9 | 24.2
O=C(CSc1nc2ccccc2s1)N1CCCCC1 | -290.0 | -6.3 | 18.4 | -242.5 | -5.1 | -75.5
COc1ccc(C2NC(=O)NC(C)=C2C(=O)OC2CCCCC2)cc1 (stereo unspecified) | -2.6 | -5.1 | -21.6 | 26.0 | 23.0 | ·
COc1ccc(N=C(NN)c2ccc3ccccc3n2)cc1 | 56.5* | -6.9 | -1.3 | -101.1 | -1.1 | 44.8
COc1cc(C(=O)N2CCC(NC(=O)C(Cc3ccccc3)NC(C)=O)CC2)cc(OC)c1OC (stereo unspecified) | 7.1 | 20.5 | 3.3 | 57.8* | -4.6 | -1.9
CCOc1ccccc1N1CCN(c2ncnc3scc(-c4ccc(OC)cc4)c23)CC1 | 21.8 | 6.6 | -7.6 | 59.1* | 35.5 | 6.9
CCc1nnc2n1N=C(c1ccc(-c3cc(Cl)ccc3Cl)o1)CS2 | -5.5 | -4.7 | -25.7 | 62.8* | -12.8 | -24.3
O=C(C[C@H]1C/C=C\CC[C@@H](Cc2ccc(F)cc2)C(=O)O[C@@H](c2ccccc2)CNC1=O)N[C@@H](CO)Cc1ccccc1 | -0.9 | -2.0 | -8.8 | 88.5* | -3.9 | -5.4
CCc1ccccc1C1C(=O)c2ccccc2C1=O | 5.6 | 2.9 | 0.1 | 2.6 | -12.1 | -9.3
CCOc1ccc(N=C2SC(C(=O)Nc3ccccc3C#N)C(N)=C2C(=O)Nc2ccc(Cl)cc2)cc1 (stereo unspecified) | -18.5 | -1.8 | 15.6 | 0.1 | -32.7 | 6.7
O=c1cc(CSc2ccc(Cl)cc2)nc(-c2ccccn2)[nH]1 | -7.8 | -3.7 | 10.1 | 90.7* | 3.5 | 67.4*
Cc1ncc(CO)c(/C=N/NC(=S)Nc2ccc(F)cc2)c1O | 12.6 | -9.7 | -1.0 | 18.2 | 7.0 | 11.3
O=C(CCC(=O)Nc1ccc(Cl)cc1Cl)N/N=C/c1ccc([N+](=O)[O-])o1 | -27.6 | -2.5 | 8.1 | 56.9* | -13.9 | ·
O=C1C(c2ccccc2)=[N+]([O-])c2ccccc21 | -75.3 | -11.6 | 2.9 | 88.1* | 21.5 | -8.0
CC1(C)CC(=O)C2=C(C1)c1c(ccc3ccccc13)NC2c1ccc(C(=O)O)cc1 (stereo unspecified) | -8.5 | 1.4 | -6.5 | -24.7 | -12.6 | 16.9
O=C(CSc1ccc(-c2nc3ccccc3[nH]2)cn1)Nc1ccc(S(=O)(=O)N2CCCC2)cc1 | -100.3 | -4.6 | -2.3 | -18.1 | -17.4 | -13.3
CC(=O)c1cccc(NC(=O)CSc2ncc(C(=O)Nc3ccccc3)c(=O)n2C)c1 | 9.6 | -3.6 | -1.3 | 110.3* | 15.2 | 63.8*
Cc1cc(C)c2c(c1)/C(=C/C(=O)c1ccc(Br)s1)C(=O)N2 | 4.0 | 4.6 | -61.2* | 52.3* | 40.1 | 59.2
Cc1cc(C)n(-c2nc(NCCN(C)C)c3c4c(sc3n2)CCCC4)n1 | -66.0 | 15.8 | -25.2 | 103.0* | 26.6 | 66.4*
SMILES | HIF-2a block | ABHD5-PLIN5 inh | KKLEB cytotox | Peg3 prom inh | CF NFkB inh | MITF TRPM1 inh
Cc1[nH]c2ccccc2c1C(O)CN1CCC2(CC1)OCCO2 (stereo unspecified) | 27.6 | -7.0 | 3.1 | 1.6 | -15.0 | 2.4
Cc1cccn2c(=O)c(/C=C(\C#N)C(=O)NC3CCS(=O)(=O)C3)c(Oc3ccccc3Cl)nc12 (stereo unspecified) | 27.6 | 12.6 | 3.0 | 18.7 | 3.9 | 45.1
O=C(CNC(=S)N(Cc1ccccc1)Cc1ccccc1F)NCCc1ccccc1 | 17.7 | 1.0 | -6.4 | 36.4 | 17.0 | -3.8
O=C(O)CCC(=O)Nc1ccc(C(=O)OC2CCCCC2)cc1 | 52.5* | 1.6 | 12.9 | 9.3 | 3.1 | 7.5
COc1cccc(CN2C(=O)C(C)N(C(=O)c3ccccc3)c3ccccc32)c1 (stereo unspecified) | 25.6 | 3.5 | 8.8 | 22.1 | 0.1 | 11.6
O=C(CCSc1nnc(-c2ccco2)o1)Nc1ccc(F)cc1 | 3.1 | 1.6 | -1.7 | 1.5 | 9.9 | 15.9
CCCCCc1cc(=O)oc2c(C(CCN3CCCC(C)C3)c3ccc(OC)cc3)c(OC)cc(OC)c12 (stereo unspecified) | 7.3 | 21.0 | -22.2 | 96.2* | 13.6 | 47.1
CCCCCc1cc(=O)oc2c(C(CCN3CCCC3)c3cc(OC)c(OC)c(OC)c3)c(OC)cc(OC)c12 (stereo unspecified) | 2.9 | 18.2 | -17.1 | 101.5* | 15.7 | 95.4*
Cc1c(NC(=O)CSCc2ccco2)c(=O)n(-c2ccccc2)n1C | 11.3 | -8.3 | -0.2 | -7.4 | -12.2 | 8.8
NC(N)=Nc1nc(-c2ccccc2)c2ccccc2n1 | 27.1 | 5.4 | 12.6 | 56.8* | -99.3 | 22.9
C[C@@H]1CN([C@H](C)CO)C(=O)c2c(c3ccccc3n2C)-c2ccccc2CO[C@H]1CN(C)Cc1ccc(C(F)(F)F)cc1 | -69.2 | -5.4 | -8.0 | 58.8* | 10.0 | ·
CNC(=S)N/N=C/c1c(C)c(C(=O)c2ccc(F)cc2)n2ccccc12 | 2.9 | 11.1 | 0.3 | 0.8 | -16.7 | 5.8
NC(=O)C1CCN(C(=O)COc2ccc(S(=O)(=O)NC3CCCC3)cc2)CC1 | 0.8 | -6.3 | 24.9 | 4.8 | -5.4 | 10.8
CCOc1ccccc1N(C)S(=O)(=O)c1ccc2c(c1)N(C(C)=O)CCO2 | 14.9 | 0.8 | 4.3 | 15.5 | 1.2 | 3.9
Cc1ccc(-c2nc(SCC(=O)Nc3cc(C)on3)c3c(=O)n(C)c(=O)n(C)c3n2)cc1 | 14.7 | 2.5 | 0.9 | 15.8 | -11.3 | 11.0
CCOc1ncccc1C(=O)NNC(=O)c1cccc(S(=O)(=O)N2CCOCC2)c1 | 9.3 | -10.7 | 3.2 | 12.8 | -18.6 | -0.2
